Results filed as inconclusive are left out. Active and inactive are the calls of the source. Calls follow the shape of the dose curve; as a rule, active = well fitted inhibition curve with a large enough effect; inconclusive = small, poorly fitted or top-dose-only effect; inactive = flat fitted curve, though single readings scatter.
System: MCC-26
Assay: qHTS assay to identify novel small-molecules to repurpose for Merkel cell carcinoma treatment (AID 1296009); also: nearly all actives have a fitted effect of over 60% in size
Details: MCC and control cell lines, CellTiter-Glo viability, 72 h; series mostly up to 46 µM; activity change, negative = cytotoxicity: at the top concentration
Method in brief: (§1)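 Cell viability measured by CellTiter-Glo following 72 hr compound treatment at 37 degree celsius, with NPC and MIPE libraries tested in 8- and 11-point concentration series.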
% is scaled to controls: 0 for no effect and ±100 for the full control effect.

| SMILES | activity change, negative = cytotoxicity | Potency |
| --- | --- | --- |
| Nc1ccccc1 | 4.28% (inactive) |  |
| CC(C)N(CCC(C(N)=O)(c1ccccc1)c1ccccn1)C(C)C (stereo not given) | -5.16% (inactive) |  |
| C=C(C)[C@H]1CN[C@H](C(=O)O)[C@H]1CC(=O)O | 13.3% (inactive) |  |
| CN1C(=O)CCS(=O)(=O)C1c1ccc(Cl)cc1 (stereo not given) |  | inactive |
| CNC(C)(C)Cc1ccccc1 | 0.36% (inactive) |  |
| CC1(C)C(C=C(Cl)Cl)C1C(=O)OC(C#N)c1cccc(Oc2ccccc2)c1 (stereo not given) | 5.01% (inactive) |  |
| O=C1c2ccccc2C(=O)c2ccccc21 | 0.0479% [at 16.1 µM] (inactive) |  |
| O=C1c2ccccc2C(=O)C1C(=O)C(c1ccccc1)c1ccccc1 | 6.6% (inactive) |  |
| C[C@]12CC[C@@H]3c4ccc(OC(=O)N(CCCl)CCCl)cc4CC[C@H]3[C@@H]1CC[C@@H]2OP(=O)(O)O | 5.58% (inactive) |  |
| CCC1(c2ccc(N)cc2)CCC(=O)NC1=O (stereo not given) |  | inactive |
| O=C(O)CCCc1ccc(N(CCCl)CCCl)cc1 |  | inactive |
| NNc1ccccc1 | 1.36% (inactive) |  |
| NC(=O)c1cc([N+](=O)[O-])cc([N+](=O)[O-])c1 | 4.74% (inactive) |  |
| COP(=S)(OC)Oc1cc(Cl)c(Cl)cc1Cl | 11.7% (inactive) |  |
| c1ccc(CN2CCNCC2)cc1 | -15.5% [at 155 µM] (inactive) |  |
| CCN(CCO)CCn1c(Cc2ccccc2)nc2c1c(=O)n(C)c(=O)n2C | 8.57% (inactive) |  |
| CC(C)(C)NCC(O)c1cc(Cl)c(N)c(C(F)(F)F)c1 (stereo not given) | 0.877% (inactive) |  |
| C=CCN1C[C@H](C)N([C@H](c2ccc(C(=O)N(CC)CC)cc2)c2cccc(OC)c2)C[C@H]1C | 1.59% (inactive) |  |
| CC(NC(C)(C)C)C(=O)c1cccc(Cl)c1 (stereo not given) |  | inactive |
| O=c1[nH]oc2c1CCNC2 | -2.25% (inactive) |  |
| CC(=O)OCC1=C(C(=O)O)N2C(=O)[C@@H](N)[C@H]2SC1 | -2.35% [at 16.1 µM] (inactive) |  |
| COc1ccc2c3c1O[C@H]1[C@H](O)CC[C@H]4[C@@H](C2)N(C)CC[C@@]341 | -7.89% [at 92.7 µM] (inactive) |  |
| CN1CC[C@]23c4c5ccc(O)c4O[C@H]2[C@@H](O)CC[C@H]3[C@H]1C5 | -2.93% [at 92.7 µM] (inactive) |  |
| COc1cc(OC)c(OC)cc1C=O |  | inactive |
| Oc1ccc(Cl)cc1 | 3.05% (inactive) |  |
| CC(C)c1cccc(C(C)C)c1O |  | inactive |
| CNCC(=O)c1ccc(O)c(O)c1 | -1.74% (inactive) |  |
| CCOC(=O)CC(SP(=S)(OC)OC)C(=O)OCC (stereo not given) |  | inactive |

System: MKL-1
Assay: as above
Details: MCC and control cell lines, CellTiter-Glo viability, 72 h; series mostly up to 46 µM; activity change, negative = cytotoxicity: at the top concentration
Method in brief: as §1

| SMILES | activity change, negative = cytotoxicity | Potency |
| --- | --- | --- |
| Nc1ccccc1 | 1.33% (inactive) |  |
| CC(C)N(CCC(C(N)=O)(c1ccccc1)c1ccccn1)C(C)C (stereo not given) | 5.14% (inactive) |  |
| C=C(C)[C@H]1CN[C@H](C(=O)O)[C@H]1CC(=O)O | 5.8% (inactive) |  |
| CN1C(=O)CCS(=O)(=O)C1c1ccc(Cl)cc1 (stereo not given) |  | inactive |
| CNC(C)(C)Cc1ccccc1 | 7.89% (inactive) |  |
| CC1(C)C(C=C(Cl)Cl)C1C(=O)OC(C#N)c1cccc(Oc2ccccc2)c1 (stereo not given) | 5.04% (inactive) |  |
| O=C1c2ccccc2C(=O)c2ccccc21 | 0.663% [at 16.1 µM] (inactive) |  |
| C[C@]12CC[C@@H]3c4ccc(OC(=O)N(CCCl)CCCl)cc4CC[C@H]3[C@@H]1CC[C@@H]2OP(=O)(O)O | 6.99% (inactive) |  |
| COC(=O)[C@@H](N)CCCN/C(N)=N/[N+](=O)[O-] | -3.41% (inactive) |  |
| CCC1(c2ccc(N)cc2)CCC(=O)NC1=O (stereo not given) |  | inactive |
| O=C(O)CCCc1ccc(N(CCCl)CCCl)cc1 |  | inactive |
| NNc1ccccc1 | 1.11% (inactive) |  |
| CCc1cc2c(s1)-n1c(C)nnc1CN=C2c1ccccc1Cl | 4.01% (inactive) |  |
| NC(=O)c1cc([N+](=O)[O-])cc([N+](=O)[O-])c1 | -7.78% (inactive) |  |
| COP(=S)(OC)Oc1cc(Cl)c(Cl)cc1Cl | 7.36% (inactive) |  |
| c1ccc(CN2CCNCC2)cc1 | -15.3% [at 155 µM] (inactive) |  |

| SMILES | activity change, negative = cytotoxicity | Potency |
| --- | --- | --- |
| C[N+]1(CCF)[C@@H]2CC[C@H]1CC(OC(=O)C(O)(c1ccccc1)c1ccccc1)C2 (stereo not given in full) | 16.1% (inactive) |  |
| CCN(CCO)CCn1c(Cc2ccccc2)nc2c1c(=O)n(C)c(=O)n2C | 17.8% (inactive) |  |
| CC(C)(C)NCC(O)c1cc(Cl)c(N)c(C(F)(F)F)c1 (stereo not given) | 1.37% (inactive) |  |
| O=C1OC(c2ccc(O)c(S(=O)(=O)O)c2)(c2ccc(O)c(S(=O)(=O)O)c2)c2c(Br)c(Br)c(Br)c(Br)c21 | 0.944% (inactive) |  |
| C=CCN1C[C@H](C)N([C@H](c2ccc(C(=O)N(CC)CC)cc2)c2cccc(OC)c2)C[C@H]1C | 8.24% (inactive) |  |
| CCCCCCCCCC(=O)O[C@H]1CC[C@H]2[C@@H]3CCC4=CC(=O)CC[C@@H]4[C@H]3CC[C@]12C | -5.64% (inactive) |  |
| CC(NC(C)(C)C)C(=O)c1cccc(Cl)c1 (stereo not given) |  | inactive |
| O=c1[nH]oc2c1CCNC2 | 5.71% (inactive) |  |
| CC(=O)OCC1=C(C(=O)O)N2C(=O)[C@@H](N)[C@H]2SC1 | -2.67% [at 16.1 µM] (inactive) |  |
| O=P1(N(CCCl)CCCl)NCCCO1 (stereo not given) |  | inactive |
| CN1CC[C@]23c4c5ccc(O)c4O[C@H]2[C@@H](O)CC[C@H]3[C@H]1C5 | -9.66% [at 92.7 µM] (inactive) |  |
| COc1cc(OC)c(OC)cc1C=O |  | inactive |
| Oc1ccc(Cl)cc1 | 1.46% (inactive) |  |
| CC(C)c1cccc(C(C)C)c1O |  | inactive |
| CNCC(=O)c1ccc(O)c(O)c1 | 1.05% (inactive) |  |
| CCOC(=O)CC(SP(=S)(OC)OC)C(=O)OCC (stereo not given) | -1.14% (inactive) |  |
